According to PubChem BioAssay (NCI):
The panel holds about 83,000 compounds, 20% with a hit somewhere; the sample as a whole holds those more often.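 Plates (96-well) were seeded with cells, treated with compound at one concentration, and incubated for 48 hours before percent growth was determined.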 Values without a mark were called inactive. The source made the active and inactive calls. Rule for the calls: active = growth percent below 10; inactive = the rest.

Key:
Assay in all cases: NCI-60 one-dose screen, 48 h (100 = growth as untreated, 0 = no growth, -100 = all killed)
Settings in all cases: 10 µM
[1] = system: EKVX NSCLC
[2] = system: SN12C renal
[3] = system: UO-31 renal
[4] = system: TK-10 renal
[5] = system: ACHN renal
[6] = system: CAKI-1 renal
[7] = system: A498 renal
[8] = system: CCRF-CEM leukemia
[9] = system: MOLT-4 leukemia

For `O=C1/C=C/[C@@H](O)[C@@H]2C[C@@H](O)C[C@H]2/C=C/CCC[C@H](CCc2ccc(C(F)(F)F)cc2)O1`, the growth [1] was 3.27% (active), the growth [2] was 1.34% (active) and the growth [3] was 1.2% (active). The growth [4] was -40% (active), the growth [5] was 8.15% (active) and the growth [6] was 8.3% (active). The growth [7] was -29.7% (active), the growth [8] was -11% (active) and the growth [9] was -21.5% (active).

Work on `COc1ccc(Cc2cnc(N)nc2N)cc1OC` yielded a growth [1] of 115%, a growth [2] of 96.1% and a growth [3] of 78%. The growth [4] was 110%, the growth [5] was 96.5% and the growth [6] was 89.1%. The growth [7] was 73.4%, the growth [8] was 102% and the growth [9] was 104%.

Work on `CCC1NC(=O)c2cc(S(N)(=O)=O)c(Cl)cc2N1` (stereo not drawn) yielded a growth [1] of 109%, a growth [2] of 94% and a growth [3] of 98.8%. The growth [4] was 106%, the growth [5] was 108% and the growth [6] was 104%. For the same molecule, the growth [7] was 110%, the growth [8] was 97.7% and the growth [9] was 113%.

For `Cc1cc(CC(C)CC(C)(C)C)n(O)c(=O)c1` (stereo not drawn) (tested in a mixture with another compound), the growth [1] was 24.2%, the growth [2] was 13.2% and the growth [3] was 0% (active). The growth [4] was 75%, the growth [5] was 9.73% (active) and the growth [6] was 34.3%. The growth [7] was 62.4%, the growth [8] was 11.4% and the growth [9] was -6.44% (active).

For `N=C1S/C(=C/c2ccc(-c3ccc4c(c3)C(=O)NC4=O)o2)C(=O)N1c1ccc(Br)cc1`, the growth [2] was 56.3%, the growth [3] was -13.3% (active) and the growth [4] was 42.6%. It also gave a growth [5] of 52%, a growth [6] of 33.7% and a growth [7] of 39.5%. For the same molecule, the growth [9] was 52.2%.

Work on `CCCc1nc(C(C)(C)O)c(C(=O)O)n1Cc1ccc(-c2ccccc2-c2nn[nH]n2)cc1` yielded a growth [1] of 106%, a growth [2] of 96.4% and a growth [3] of 84.6%. For the same molecule, the growth [4] was 96.8%, the growth [5] was 93.5% and the growth [6] was 92.6%. It also gave a growth [7] of 80.2%, a growth [8] of 95.8% and a growth [9] of 107%.

In the case of `CCCCc1oc2ccccc2c1C(=O)c1cc(I)c(OCCN(CC)CC)c(I)c1`, the growth [1] is reported as 3.63% (active), the growth [2] is reported as 5.13% (active) and the growth [3] is reported as -37% (active). For the same molecule, the growth [4] was -40.5% (active), the growth [5] was 20% and the growth [7] was -47.3% (active). The growth [8] was -32.2% (active) and the growth [9] was -54.3% (active).

In the case of `c1ccc(CSc2ncccc2-c2nnc(SCCN3CCOCC3)o2)cc1`, the growth [1] is reported as 108%, the growth [2] is reported as 114% and the growth [3] is reported as 89.4%. For the same molecule, the growth [4] was 118%, the growth [5] was 124% and the growth [6] was 100%. The growth [7] was 107%, the growth [8] was 103% and the growth [9] was 103%.

For `CC1/C=C/C=C/C=C/C=C/C=C/C=C/C=C/C(O[C@@H]2O[C@H](C)[C@H](O)[C@@H](O)[C@@H]2N)CC(O)C(C(=O)O)C(O)CC(=O)CC(O)CC(O)CC(O)CC(=O)CCCC(=O)CC(=O)OC1C(C)CC(C)C(O)CC(=O)c1ccc(N)cc1` (stereo partly drawn), the growth [1] was -98.6% (active), the growth [2] was -93.4% (active) and the growth [3] was -96.4% (active). For the same molecule, the growth [4] was -96.8% (active), the growth [5] was -99.7% (active) and the growth [6] was -98.2% (active). The growth [7] was -98.4% (active), the growth [8] was -59.2% (active) and the growth [9] was -72.2% (active).

With `O[C@@H]1CO[C@H]2[C@@H]1OC[C@@H]2O` the growth [1] was 87.6%, the growth [2] was 103% and the growth [3] was 106%. The growth [4] was 117%, the growth [5] was 98.9% and the growth [6] was 79.2%. For the same molecule, the growth [8] was 101% and the growth [9] was 116%.

With `O=C(CCCCCCC(=O)Nc1ccccc1)NO` the growth [1] was 28.8%, the growth [2] was 11.7% and the growth [3] was -2.53% (active). For the same molecule, the growth [4] was 6.84% (active), the growth [5] was 4.68% (active) and the growth [6] was -28.3% (active). The growth [7] was -44.9% (active) and the growth [9] was -5.35% (active).

Molecule `CNC(=O)c1c(I)c(NC(C)=O)c(I)c(C(=O)O)c1I` has a growth [1] of 126%, a growth [2] of 95.6% and a growth [3] of 88.6%. It also gave a growth [4] of 114%, a growth [5] of 102% and a growth [6] of 115%. For the same molecule, the growth [7] was 99.3%, the growth [8] was 104% and the growth [9] was 110%.

For `COc1cc(-c2ccc[nH]2)[nH]c1/C=C1\N=C(C)C(C(=O)NC(C)C)=C1C`, the growth [1] was 35.4%, the growth [2] was 38.3% and the growth [3] was -35% (active). The growth [4] was 17.7%, the growth [5] was 12.6% and the growth [7] was 67.7%. The growth [9] was -14.2% (active).

With `COc1ccc2nc3cc(Cl)ccc3c(Nc3cc(CN4CCCC4)c(O)c(CN4CCCC4)c3)c2n1` the growth [1] was 8.66% (active), the growth [2] was 10.7% and the growth [3] was 18.9%. The growth [4] was 21.4%, the growth [5] was 22.9% and the growth [6] was -4.38% (active). For the same molecule, the growth [7] was -17.4% (active), the growth [8] was 2.85% (active) and the growth [9] was -25.2% (active).

For `COc1ccc(CCN2CCC(Nc3nc4ccccc4n3Cc3ccc(F)cc3)CC2)cc1`, the growth [1] was 45.1%, the growth [2] was 34.1% and the growth [3] was -19.8% (active). For the same molecule, the growth [4] was -6.61% (active), the growth [5] was 12.5% and the growth [6] was -1.28% (active). The growth [7] was -9.07% (active), the growth [8] was -13.6% (active) and the growth [9] was -40.7% (active).

Work on `C=C(NC(=O)C(=C)NC(=O)c1csc(C2=NC3c4csc(n4)C4NC(=O)c5csc(n5)C(C(C)(O)C(C)O)NC(=O)C5CSC(=N5)C(=CC)NC(=O)C(C(C)O)NC(=O)c5csc(n5)C3(CC2)NC(=O)C(C)NC(=O)C(=C)NC(=O)C(C)NC(=O)C(C(C)CC)NC2C=Cc3c(C(C)O)cc(nc3C2O)C(=O)OC4C)n1)C(N)=O` (stereo not drawn) yielded a growth [1] of 72.2%, a growth [2] of 25.6% and a growth [3] of 64.7%. The growth [4] was 27.7%, the growth [5] was 23.6% and the growth [6] was 71.4%. For the same molecule, the growth [7] was -41.5% (active), the growth [8] was -10.1% (active) and the growth [9] was -36.9% (active).

`C[C@]12CC[C@@H]3c4ccc(O)cc4CC[C@H]3[C@@H]1CC[C@@H]2NS(=O)(=O)c1ccc(C(F)(F)F)cc1` gave a growth [2] of 42%, a growth [3] of 13.6% and a growth [5] of 26.9%. The growth [6] was 38.6%, the growth [7] was 61.3% and the growth [9] was 11.7%.

`CCN1CC(CCN2CCOCC2)C(C(c2ccccc2)c2ccccc2)C1=O` (stereo not drawn) showed a growth [1] of 97.8%, a growth [2] of 98.4% and a growth [3] of 85.5%. For the same molecule, the growth [4] was 114%, the growth [5] was 107% and the growth [6] was 91.5%. For the same molecule, the growth [7] was 79.5%, the growth [8] was 96.4% and the growth [9] was 100%.

In the case of `COc1ccc(C2CC(c3cccs3)=NN2c2ccc(S(N)(=O)=O)cc2)cc1` (stereo not drawn), the growth [2] is reported as 91.3%, the growth [4] is reported as 108% and the growth [5] is reported as 90.2%. It also gave a growth [6] of 88.9%, a growth [7] of 78.5% and a growth [8] of 76.3%. For the same molecule, the growth [9] was 71.3%.

`CC(=O)[C@@]12O[C@](C)(c3ccccc3)O[C@@H]1CC1C3CCC4=CC(=O)CC[C@]4(C)C3CC[C@@]12C` (stereo partly drawn) was tested, and the growth [1] was 63.5%, the growth [2] was 84% and the growth [3] was 51.6%. The growth [4] was 88.2%, the growth [5] was 69.3% and the growth [6] was 47.5%. It also gave a growth [7] of 68.2%, a growth [8] of 73.1% and a growth [9] of 23.7%.
